The values that follow come from PubChem BioAssay (NCATS).

A short description of experiment [1]: Cytotoxicity counterscreen for NFkB agonists and antagonists (AID 624476).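 Note: cells exposed to compound for 48 hours.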 Note: potency is the fitted concentration of half-maximal effect. Background: Counterscreens check selectivity or assay interference.
A short description of experiment [2]: qHTS Assay for Identification of Small Molecule Antagonists for NFkB Signaling Pathway. (AID 624479; calls by dose curve;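 note: pathway stimulated with TNF alpha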; note: potency is the fitted concentration of half-maximal effect). A general note: qHTS replaces the single test concentration by a dilution series.
Experiment [3] is described as follows: Cell Proliferation Assay against the TMD8 Cell Line (AID 651645).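 Note: cells exposed to compound for 48 h before reading.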 Conditions: TMD8 DLBCL cell line proliferation/viability; at 46.1 µM (top of the series) unless noted. The method, boiled down:
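Luminescent ATP read-out (CellTiter-Glo, 15 min RT) after 48 h compound exposure of log-growing TMD8 cells at 37C; percent activity scaled between DMSO as 100% and 9.2 uM bortezomib final as 0%.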

The nature of experiment [4]: Cell Proliferation Assay against the HBL1 Cell Line (AID 651646).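 Note: cells exposed to compound for 48 h before reading.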 Conditions: HBL1 DLBCL cells; at 46.1 µM (top of the series) unless noted. An outline of the steps: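 Luminescent ATP read-out (CellTiter-Glo) after 48 h compound exposure of HBL1 cells at 37 °C; percent activity was scaled between DMSO as 100% and 9.2 uM bortezomib (final) as 0%.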
Experiment [5] in a line: Cell Proliferation Assay against the TMD8 Cell Line (Caspase readout at 16 hrs) (AID 651712). An outline of the steps:
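Apoptotic response of TMD8 cells was judged from caspase 3/7 activation following a 16 hour compound incubation at 37 °C. Luminescent signal was converted to percent activity, with DMSO set as 0% and 9.2 uM final bortezomib as 100%.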

Experiment [6] can be described thus: Cell Proliferation Assay against the TMD8 Cell Line (Caspase readout at 8 hrs) (AID 651713). The method, boiled down:
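Seed log-phase TMD8 cells, add compound by pin tool, incubate 8 h at 37C under 5% CO2, equilibrate to room temperature, add Caspase-Glo, wait 15 min, read luminescence; percent activity uses DMSO and 9.2 uM bortezomib controls.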

Experiment [7] has as its target Tyrosine-protein kinase Yes (Homo sapiens) (UniProt P07947). Nature of the experiment: qHTS for small molecule inhibitors of Yes1 kinase: Primary Screen (AID 686947). Note: nearly all actives have a fitted effect of over 60% in size. Note: potency is the fitted concentration of half-maximal effect. An outline of the steps:
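Yes1 (4 nM) preincubated 20 min with compound, then 60 min room-temperature reaction with 0.1 mM ATP and 0.3 mg/mL poly(E4Y) in pH 7.5 Tris, 10 mM MgCl2. ADP measured by ADP-Glo luminescence, normalised to enzyme/no-enzyme controls.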

Experiment [8] is described as follows: qHTS for small molecule inhibitors of Yes1 kinase: Counter Assay (AID 686950).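 Note: no kinase present so only ADP-Glo detection of a fixed ADP amount is tested; luminescence from ADP-Glo reporting ADP in a fixed ATP and ADP mixture; 0% = DMSO wells with ATP plus ADP and -100% = ATP-only wells without ADP.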 The method, boiled down: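 Luminescence read-out from ADP-Glo quantifies a fixed ADP amount (0.02 mM ADP with 0.08 mM ATP) after 60 min at room temperature; signal is normalized between DMSO wells with ATP/ADP and with 0.1 mM ATP alone.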
A short description of experiment [9]: qHTS Assay for Identification of Small Molecule Agonists for NFkB Signaling Pathway. (AID 624478).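 Note: compounds tested together with TNF alpha at its EC50 of 10 pM; 0% is about no effect.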 The method, boiled down: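 ME-180 cervical carcinoma, stable NFkB-RE beta-lactamase reporter; 1000 cells/well, overnight attachment; cpd + TNF alpha 10 pM final, 5 h 37 C; LiveBLAzer 2 h RT; FRET 460/530 nm, ex 405 nm.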
A short description of experiment [10]: qHTS assay for small molecule agonists of the antioxidant response element (ARE) signaling pathway (AID 651741; active = well fitted activation curve with a large enough effect in the signal ratio; the % refers to the signal ratio; note: potency is the fitted concentration of half-maximal effect). An outline of the steps: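 Quantitative HTS in HepG2 cells stably expressing an ARE-beta-lactamase reporter; 16 h compound exposure at 37 C, followed by 2 h room-temperature incubation with LiveBLAzer B/G FRET substrate and fluorescence measurement.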

The nature of experiment [11]: qHTS assay for small molecule activators of the nuclear factor-kappa B (NF-kB) signaling pathway (AID 651749; active = well fitted activation curve with a large enough effect in the signal ratio; the % refers to the signal ratio; note: % of control where 0% means no effect). Conditions: NF-kB-bla ME-180 cells, beta-lactamase FRET ratio, 16 h; stronger effect = higher value. An outline of the steps: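 Readout: beta-lactamase reporter driven by an NF-kB response element, detected fluorescently as loss of FRET. Cells were the ME-180 line, treated 16 hr at 37C with pin-transferred compound.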

Experiment [12] can be described thus: qHTS assay for environmental chemicals that activate the Aryl hydrocarbon Receptor (AhR) signaling pathway (AID 651777). Note: % of control where 0% means no effect; nearly all actives have a fitted effect of over 15% in size. Conditions: 1A2-DRE human hepatoma cells, luciferase, 24 h; stronger effect = higher value. An outline of the steps:
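Human hepatoma 1A2-DRE cells, stably carrying a dioxin response element and CYP1A2 promoter driving luciferase, were exposed to compounds for 24 hr at 37 C and 5% CO2. Luciferase signal was then read after 30 min One-Glo at room temperature.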

Results filed as inconclusive are left out. The source made the active and inactive calls. Unless noted, calls come from the whole dose curve; as a rule, active = well fitted curve in the direction sought with a large enough effect; inconclusive = small, poorly fitted or top-dose-only effect, or another doubt; inactive = no such curve, though single readings can be large; an effect the other way counts as inactive or inconclusive.

Chain of Tyrosine-protein kinase Yes (Homo sapiens) (P07947 whole entry, looked up): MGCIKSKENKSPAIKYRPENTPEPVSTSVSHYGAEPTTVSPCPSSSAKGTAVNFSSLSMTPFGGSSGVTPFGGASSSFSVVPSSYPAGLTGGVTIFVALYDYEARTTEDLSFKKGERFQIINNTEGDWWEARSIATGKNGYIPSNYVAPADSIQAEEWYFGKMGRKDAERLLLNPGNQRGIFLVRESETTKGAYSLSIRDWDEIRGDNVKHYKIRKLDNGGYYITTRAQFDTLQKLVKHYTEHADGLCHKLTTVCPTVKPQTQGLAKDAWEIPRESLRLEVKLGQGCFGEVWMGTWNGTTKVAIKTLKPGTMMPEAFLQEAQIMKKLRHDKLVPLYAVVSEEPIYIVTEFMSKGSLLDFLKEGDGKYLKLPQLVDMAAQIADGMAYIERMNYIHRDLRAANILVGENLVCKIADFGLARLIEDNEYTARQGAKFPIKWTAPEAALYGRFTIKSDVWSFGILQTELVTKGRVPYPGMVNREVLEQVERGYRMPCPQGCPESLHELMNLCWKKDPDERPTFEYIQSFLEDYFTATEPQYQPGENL

Regarding `CCN(CCCO)CCCOc1ccc2c(Nc3cc(CC(=O)Nc4cccc(F)c4)[nH]n3)ncnc2c1`, the Potency entry in experiment [1], in experiment [2], in experiment [5] and in [6] was “inactive” in each case. For the same molecule, the viability (% of control) in experiment [3] came to 42.6%. The viability, percent of control in experiment [4] was found to be 67.6%. Further, the Potency in experiment [7] was 0.387 µM (active). Besides, the molecule was classed as inactive in experiment [8].

For the molecule `CNC(=O)c1ccc(N2C(=S)N(c3ccc(C#N)c(C(F)(F)F)c3)C(=O)C2(C)C)cc1F`, the Potency result in experiment [1], in experiment [5], in experiment [6] and in experiment [7] was “inactive” in each case. In addition, the result in experiment [9] and in experiment [8] was inactive. Moreover, the viability (% of control) in [3] was 78.7%. Besides, in [4], the viability, percent of control worked out at 83.2%.

Take `CCc1ccc(CCOc2ccc(CC3SC(=O)NC3=O)cc2)nc1` (stereo not given): the Potency result in experiment [1] and in experiment [6] was “inactive” throughout. Also, the Potency was 16.8 µM (active) in experiment [2] and 1.73 µM (active) in [7]. Besides, the viability (% of control) in experiment [3] came out at 79.6%. Also, in experiment [4], the viability, percent of control was 77.7%. In addition, the outcome in experiment [8] was inactive.

Take `CCCc1nc2c(C)cc(-c3nc4ccccc4n3C)cc2n1Cc1ccc(-c2ccccc2C(=O)O)cc1`: the Potency result in [1], in experiment [2], in experiment [5], in [6] and in [7] was “inactive” in each case. Moreover, the viability (% of control) in [3] came out at 71.5%. The viability, percent of control in experiment [4] came to 70.6%. Moreover, the outcome in [8] was inactive.

Take `NC(=O)c1ccc(-c2nc(-c3ccc4c(c3)OCCO4)c(-c3ccccn3)[nH]2)cc1`: the Potency result in experiment [1], in [5], in experiment [6] and in experiment [7] was “inactive” throughout. In addition, the molecule was classed as inactive in experiment [9] and in experiment [8]. Also, in [3], the viability (% of control) is 83.2%. Further, in [4], the viability, percent of control was determined as 105%.

On to `O=C(OCC#CCSc1nnc(-c2ccc3ccccc3c2)o1)c1cc2ccccc2s1`, for which the Potency entry in experiment [1], in experiment [2], in [5], in [6] and in experiment [7] was “inactive” each time. The viability (% of control) in experiment [3] worked out at 90%. In addition, in experiment [4], the viability, percent of control was 86.3%. Further, in experiment [8], the molecule was called inactive.

For the molecule `CCCS(=O)(=O)Nc1ccc(F)c(C(=O)c2c[nH]c3ncc(-c4ccc(Cl)cc4)cc23)c1F`, the Potency was 20.9 µM (active) in experiment [1], 16.8 µM (active) in [2] and 1.37 µM (active) in experiment [7]. Further, the viability (% of control) in experiment [3] amounted to 41.4%. The viability, percent of control in [4] was determined as 4.32%. For the same molecule, the Potency result in [6] was “inactive”. Also, the result in experiment [8] was inactive.

With `CCOc1cc(C(=O)Nc2ccc(Cl)c(-c3nc4ccccc4[nH]3)c2)cc(OCC)c1OCC`, the Potency result in [1], in experiment [2], in experiment [5], in experiment [6] and in experiment [7] was “inactive” in each case. For the same molecule, in experiment [3], the viability (% of control) was found to be 69.8%. In experiment [4], the viability, percent of control stood at 85.2%. Further, the outcome in [8] was inactive.

Turning to `CC1(C)CNc2cc(NC(=O)c3cccnc3NCc3ccncc3)ccc21`, the Potency result in [1] and in [6] was “inactive” each time. The outcome in experiment [9] and in [8] was inactive. Further, the viability (% of control) in [3] came to 49.2%. In [4], the viability, percent of control is 86%.

For `CCOc1cc(C=C2C(=O)N(c3ccccc3)N=C2C)cc(Cl)c1OCC(=O)OC`, the Potency result in experiment [1], in experiment [5] and in [7] was “inactive” each time. The call in [9] and in experiment [8] was inactive. For the same molecule, the viability (% of control) in experiment [3] was found to be 81.8%. Moreover, the viability, percent of control in experiment [4] was determined as 46.9%.

On to `CS(=O)(=O)Oc1ccc2c(NC(N)=O)c(C(=O)c3ccc(Cl)cc3Cl)oc2c1`, for which the Potency result in experiment [1], in experiment [5], in experiment [6] and in experiment [7] was “inactive” each time. Besides, the call in experiment [9] and in [8] was inactive. The viability (% of control) in experiment [3] came out at 84.9%. Besides, the viability, percent of control in experiment [4] was determined as 78.9%.

On to `COc1ccc(CCN2CCN(CCCc3ccccc3)CC2)cc1OC`, for which the Potency entry in experiment [1], in experiment [2], in [5] and in [6] was “inactive” each time. In addition, the viability (% of control) in experiment [3] was 83.9%. In addition, the viability, percent of control in experiment [4] was found to be 85.9%. In addition, the molecule was classed as inactive in experiment [8].

Take `c1ccc(-c2nn3c(c2-c2ccnc4cc(OCCN5CCOCC5)ccc24)CCC3)nc1`: the Potency result in experiment [1] and in experiment [6] was “inactive” in each case. Moreover, the molecule was called inactive in [9] and in experiment [8]. In addition, the viability (% of control) in experiment [3] was determined as 41.4%. In addition, the viability, percent of control in [4] came to 77.9%. In addition, in [7], the Potency is 8.67 µM (active).

For `COc1ccc2nc(S(=O)Cc3ncc(C)c(OC)c3C)[nH]c2c1` (stereo not given), the Potency result in experiment [1], in experiment [2], in experiment [5], in [6] and in [7] was “inactive” each time. Also, the viability (% of control) in [3] is 52.2%. Further, the viability, percent of control in experiment [4] was determined as 89.4%. Moreover, the Potency in [10] was 27.3 µM (active). The activation in experiment [11] is -0.714% (inactive). Further, the call in experiment [8] was inactive.

As for `Cc1c(C)c2c(c(C)c1O)CCC(C)(COc1ccc(CC3SC(=O)NC3=O)cc1)O2` (stereo not given), the Potency in experiment [10] was 21.7 µM (active). Also, the activation in experiment [11] was -3.91% (inactive); in [12], 5.68% (inactive).
